We go through 14 molecules from PubChem BioAssay (NCATS).

The nature of experiment [1]: Quantitative High-Throughput drug screen in 47 multiple myeloma cell lines against the NCATS MIPE library collection: FR4_PLB cell viability assay (AID 1918924; note: nearly all actives have a fitted effect of over 35% in size; note: potency is the fitted concentration of half-maximal effect). The gist of the method:
(§1)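 qHTS of the MIPE 4.0 collection: 500 myeloma cells/well, 48 h drug exposure at 37C in 5% CO2, then CellTiter-Glo for 5 min at room temperature before luminescence reading.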

A short description of experiment [2]: Quantitative High-Throughput drug screen in 47 multiple myeloma cell lines against the NCATS MIPE library collection: EJM_DSMZ cell viability assay (AID 1918926; note: nearly all actives have a fitted effect of over 30% in size; note: potency is the fitted concentration of half-maximal effect). The gist of the method:
(§2)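 Myeloma cells (500 per well) were exposed to MIPE 4.0 compounds by pin transfer and incubated 48 hours at 37C, 5% CO2. Viability was read as ATP by CellTiter-Glo luminescence, normalised to DMSO (100%) and media-only (0%) wells.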

A short description of experiment [3]: Quantitative High-Throughput drug screen in 47 multiple myeloma cell lines against the NCATS MIPE library collection: AMO1_DSMZ cell viability assay (AID 1918927; note: nearly all actives have a fitted effect of over 30% in size; note: potency is the fitted concentration of half-maximal effect). The gist of the method: as §2
Experiment [4] in a line: Quantitative High-Throughput drug screen in 47 multiple myeloma cell lines against the NCATS MIPE library collection: ARP1_JJKsccF8 cell viability assay (AID 1918928; note: nearly all actives have a fitted effect of over 40% in size; note: potency is the fitted concentration of half-maximal effect). The gist of the method:
(§3)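 Cell viability inhibition in this qHTS is measured via ATP content (CellTiter-Glo) after 48 h drug exposure at 37 °C. Wells hold 500 cells; DMSO-treated wells define 100% and medium-only wells 0%.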

Experiment [5] is described as follows: Quantitative High-Throughput drug screen in 47 multiple myeloma cell lines against the NCATS MIPE library collection: ARD_JJKsccE7 cell viability assay (AID 1918929; note: potency is the fitted concentration of half-maximal effect). In outline: as §2
The nature of experiment [6]: Quantitative High-Throughput drug screen in 47 multiple myeloma cell lines against the NCATS MIPE library collection: Karpas620_DSMZ cell viability assay (AID 1918959). Note: nearly all actives have a fitted effect of over 30% in size. Note: potency is the fitted concentration of half-maximal effect. The gist of the method:
as §1

A short description of experiment [7]: Quantitative High-Throughput drug screen in 47 multiple myeloma cell lines against the NCATS MIPE library collection: KMM1_JCRB cell viability assay (AID 1918960). Note: nearly all actives have a fitted effect of over 30% in size. Note: potency is the fitted concentration of half-maximal effect. In outline:
as §3

Experiment [8] can be described thus: Quantitative High-Throughput drug screen in 47 multiple myeloma cell lines against the NCATS MIPE library collection: Karpas417_ECACC cell viability assay (AID 1918961). Note: potency is the fitted concentration of half-maximal effect. Conditions: Karpas417 myeloma viability, CellTiter-Glo ATP luminescence, 48 h; viability (% of DMSO): at 45.8 µM (top of the series). In outline:
(§4)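 Luminescent ATP measurement with CellTiter-Glo gives viability, scaled between DMSO-only wells (100%) and media-only wells (0%). Cells, 500 per well, faced library compounds for 48 hours at 37C.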
(In general: ATP-based viability assays read luminescence as a measure of living cells.)

Experiment [9] is described as follows: Quantitative High-Throughput drug screen in 47 multiple myeloma cell lines against the NCATS MIPE library collection: KHM11_PLB cell viability assay (AID 1918962). Note: nearly all actives have a fitted effect of over 35% in size. Note: potency is the fitted concentration of half-maximal effect. The gist of the method: as §1
Experiment [10] can be described thus: Quantitative High-Throughput drug screen in 47 multiple myeloma cell lines against the NCATS MIPE library collection: JIM3_ECACC cell viability assay (AID 1918963; note: nearly all actives have a fitted effect of over 35% in size; note: potency is the fitted concentration of half-maximal effect). In outline:
as §1

Experiment [11] is described as follows: Quantitative High-Throughput drug screen in 47 multiple myeloma cell lines against the NCATS MIPE library collection: H1112_PLB cell viability assay (AID 1918967; note: nearly all actives have a fitted effect of over 30% in size). The gist of the method: as §2
A short description of experiment [12]: Quantitative High-Throughput drug screen in 47 multiple myeloma cell lines against the NCATS MIPE library collection: Karpas25_ECACC cell viability assay (AID 1918968; note: nearly all actives have a fitted effect of over 35% in size; note: potency is the fitted concentration of half-maximal effect). In outline:
as §2

Experiment [13] can be described thus: Quantitative High-Throughput drug screen in 47 multiple myeloma cell lines against the NCATS MIPE library collection: KMS27_JCRB cell viability assay (AID 1918970). Note: nearly all actives have a fitted effect of over 30% in size. Note: potency is the fitted concentration of half-maximal effect. In outline:
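Myeloma cells (500 per well) were exposed to MIPE 4.0 compounds for 48 h at 37 °C, 5% CO2; viability was read as ATP luminescence with CellTiter-Glo, normalized to DMSO-only (100%) and media-only (0%) wells.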

Experiment [14] is described as follows: Quantitative High-Throughput drug screen in 47 multiple myeloma cell lines against the NCATS MIPE library collection: KMS12BM_JCRB cell viability assay (AID 1918971). Note: nearly all actives have a fitted effect of over 35% in size. Note: potency is the fitted concentration of half-maximal effect. In outline: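 Myeloma cell lines, 500 cells per well, exposed to MIPE 4.0 library compounds for 48 h at 37C, 5% CO2. Viability from ATP by CellTiter-Glo luminescence; normalised to DMSO (100%) and media-only (0%) wells.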

A short description of experiment [15]: Quantitative High-Throughput drug screen in 47 multiple myeloma cell lines against the NCATS MIPE library collection: INA6_PLB cell viability assay (AID 1918965; note: potency is the fitted concentration of half-maximal effect; nearly all actives have a fitted effect of over 55% in size). In outline: as §4
Experiment [16] in a line: Quantitative High-Throughput drug screen in 47 multiple myeloma cell lines against the NCATS MIPE library collection: JIM1_ECACC cell viability assay (AID 1918964). In outline:
as §2

Experiment [17] can be described thus: Quantitative High-Throughput drug screen in 47 multiple myeloma cell lines against the NCATS MIPE library collection: JJN3_DSMZ cell viability assay (AID 1918966; note: nearly all actives have a fitted effect of over 50% in size; note: potency is the fitted concentration of half-maximal effect). The gist of the method: as §2
Experiment [18] can be described thus: Quantitative High-Throughput drug screen in 47 multiple myeloma cell lines against the NCATS MIPE library collection: Delta47_JCRB cell viability assay (AID 1918925; note: potency is the fitted concentration of half-maximal effect; nearly all actives have a fitted effect of over 45% in size). The gist of the method:
as §2

Inconclusive results are not listed. Calls of active or inactive are those of the source. Calls come from the whole dose curve; as a rule, active = well fitted curve in the direction sought with a large enough effect; inconclusive = small, poorly fitted or top-dose-only effect, or another doubt; inactive = no such curve, though single readings can be large; an effect the other way counts as inactive or inconclusive. Non-standard residues stand in square brackets, D forms with d. Residues, ends and D or L forms follow the SMILES beside them. *: point of attachment. Sta = CC(C)C[C@H](N)[C@@H](O)CC(=O)O; Isovaleryl = CC(C)CC(=O)*

As to `Cc1nc2n(c(=O)c1CCN1CCC(c3noc4cc(F)ccc34)CC1)CCCC2`, the Potency result in [1], in [2], in experiment [3], in experiment [4], in [5] and in experiment [6] was “inactive” in each case. The Potency result in [7], in experiment [8], in experiment [9], in experiment [10], in [11] and in experiment [12] was “inactive” throughout. The Potency entry in [13] and in experiment [14] was “inactive” in each case.

As to `CCC[C@@H]1C[C@@H](C(=O)N[C@@H]([C@H]2O[C@H](SC)[C@H](O)[C@@H](O)[C@H]2O)[C@@H](C)O)N(C)C1`, the Potency result in experiment [1], in [3], in experiment [4], in experiment [5], in [7] and in experiment [8] was “inactive” each time. Moreover, the Potency result in experiment [9], in experiment [11], in experiment [12] and in experiment [13] was “inactive” each time. Further, the Potency was 3.32 µM (active) in [2] and 2.64 µM (active) in experiment [14].

Consider `O=C1c2ccccc2-c2n[nH]c3cccc1c23`, for which the Potency result in experiment [1], in experiment [6] and in experiment [11] was “inactive” throughout. For the same molecule, the Potency was 0.0017 µM (active) in experiment [2]; 20.9 µM (active) in experiment [3]; 1.18 µM (active) in experiment [5]; 20.9 µM (active) in [15]; 2.96 µM (active) in experiment [13].

As for `CC(C)CC(=O)N[C@H](C(=O)N[C@H](C(=O)N[C@@H](CC(C)C)[C@@H](O)CC(=O)N[C@@H](C)C(=O)N[C@@H](CC(C)C)[C@@H](O)CC(=O)O)C(C)C)C(C)C` (Isovaleryl-VV[Sta]A[Sta]-OH), the Potency result in [1], in [2], in experiment [4], in [5], in experiment [6] and in experiment [7] was “inactive” throughout. Moreover, the Potency result in [8], in [9], in experiment [16] and in [13] was “inactive” in each case.

`Nc1ncn([C@H]2C[C@H](O)[C@@H](CO)O2)c(=O)n1`: the Potency entry in experiment [1], in experiment [2], in [9] and in experiment [13] was “inactive” throughout. The Potency is 0.418 µM (active) in experiment [5]; 0.132 µM (active) in experiment [6]; 0.296 µM (active) in experiment [7]; 0.0235 µM (active) in experiment [15]; 4.69 µM (active) in [12].

In the case of `CNC[C@H](O)c1ccc(O)c(O)c1`, the Potency in experiment [1] is 9.59 µM (active); in [4], 15.2 µM (active); in experiment [10], 38.2 µM (active); in experiment [17] it was 13.6 µM (active); in experiment [12], 5.4 µM (active); in experiment [14], 19.1 µM (active). Also, the Potency result in experiment [3], in experiment [5], in experiment [6], in experiment [7], in [9] and in experiment [11] was “inactive” throughout. Moreover, the Potency result in experiment [13] is “inactive”.

Regarding `O=C(CS(=O)Cc1ccco1)NCC=CCOc1cc(CN2CCCCC2)ccn1` (configuration not stated), the Potency entry in [1], in experiment [2], in experiment [3], in [5], in experiment [7] and in experiment [16] was “inactive” in each case. The Potency entry in experiment [11], in experiment [13] and in experiment [14] was “inactive” in each case. In addition, the Potency in experiment [12] was 20.9 µM (active).

Regarding `CCOC(=O)c1c(C)n(C)c2ccc(O)cc12`, the Potency result in experiment [1], in [2], in [3], in [5], in experiment [6] and in [7] was “inactive” in each case. Besides, the Potency entry in experiment [10], in experiment [11], in experiment [12] and in [13] was “inactive” throughout.

Regarding `Clc1ccc2c(N3CCN(CCCN4CCN(c5ccnc6cc(Cl)ccc56)CC4)CC3)ccnc2c1`, the Potency entry in experiment [1], in [3], in experiment [5], in [6], in experiment [7] and in [17] was “inactive” each time. For the same molecule, the Potency entry in [11], in [12], in [13] and in [14] was “inactive” throughout.

Take `O=c1ccc2ccc(O)c(O)c2o1`: the Potency entry in experiment [1] and in experiment [5] was “inactive” in each case. The Potency in experiment [18] is 6.62 µM (active); in experiment [6], 23.5 µM (active); in [9], 11.8 µM (active); in experiment [17] it was 16.6 µM (active); in experiment [12], 3.32 µM (active); in experiment [13], 18.7 µM (active). In addition, the Potency in [14] is 18.7 µM (active).

For the molecule `CC(S)C(=O)NCC(=O)O` (configuration not stated), the Potency result in experiment [1], in [2], in [3], in [4], in [8] and in [10] was “inactive” throughout. For the same molecule, the Potency result in [16] and in experiment [13] was “inactive” each time. The Potency in [5] was 2.64 µM (active); in experiment [12], 1.87 µM (active).

For `CN1CCC(=C2c3ccccc3CCc3sccc32)CC1`, the Potency entry in experiment [1], in experiment [2], in experiment [4] and in experiment [11] was “inactive” throughout.

In the case of `Nc1nc(OCc2ccccc2)c2[nH]cnc2n1`, the Potency result in experiment [1], in [2], in experiment [6], in experiment [9], in experiment [11] and in experiment [14] was “inactive” each time. For the same molecule, the Potency in experiment [4] was 20.9 µM (active); in [8] it was 16.6 µM (active); in experiment [10], 13.2 µM (active); in experiment [12], 16.6 µM (active); in [13] it was 14.8 µM (active).

`Oc1ccc(OCc2ccccc2)cc1`: the Potency entry in experiment [1], in experiment [2], in [3], in experiment [5], in [6] and in experiment [8] was “inactive” each time. Further, the Potency entry in [10], in experiment [16], in [11], in experiment [12] and in experiment [13] was “inactive” in each case. Moreover, in experiment [4], the Potency is 18.7 µM (active).
